Measurements as given in PubChem BioAssay.
Activity calls are given as the source filed them.

What was measured:
[1] = small molecules captured by biotinylated probe aFSTL3 – biochemical, small-molecule microarray, fluorescence 635/667, stem cell growth factor project, primary screen (AID 1064); conditions: higher = more signal;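 also: measures binding of the biotinylated anti-FSTL3 antibody to printed compounds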
[2] = binders from COS7 lysate, DM2A8 probe, primary screen, torsin A project, cell lysate, small-molecule microarray, fluorescence 635/667 (AID 1065); conditions: higher = more signal, COS7 lysate expressing mutant human TOR1A
[3] = small molecules captured by biotinylated probe aFGF2 – biochemical, small-molecule microarray, fluorescence 635/667, stem cell growth factor project, primary screen (AID 1067); conditions: higher = more signal;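 also: measures binding of biotinylated aFGF2 protein to printed compounds on slides; z-score merges feature fluorescence and signal-to-noise across triplicate slides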
[4] = small molecules captured by biotinylated probe aFGF10 – biochemical, small-molecule microarray, fluorescence 635/667, stem cell growth factor project, primary screen (AID 1071); conditions: higher = more signal;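 also: score merges 667 nm spot intensity and signal to noise from triplicate slides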
[5] = biological target: Neurogenic locus notch homolog protein 2 (Homo sapiens) (UniProt Q04721); assay: small molecules binding Notch2 protein – biochemical, small-molecule microarray, 635 nm fluorescence, stem cell growth factors, primary screen (AID 1073); conditions: higher = more signal
Sequence of Neurogenic locus notch homolog protein 2 (Homo sapiens) (Q04721 whole entry, looked up, canonical isoform): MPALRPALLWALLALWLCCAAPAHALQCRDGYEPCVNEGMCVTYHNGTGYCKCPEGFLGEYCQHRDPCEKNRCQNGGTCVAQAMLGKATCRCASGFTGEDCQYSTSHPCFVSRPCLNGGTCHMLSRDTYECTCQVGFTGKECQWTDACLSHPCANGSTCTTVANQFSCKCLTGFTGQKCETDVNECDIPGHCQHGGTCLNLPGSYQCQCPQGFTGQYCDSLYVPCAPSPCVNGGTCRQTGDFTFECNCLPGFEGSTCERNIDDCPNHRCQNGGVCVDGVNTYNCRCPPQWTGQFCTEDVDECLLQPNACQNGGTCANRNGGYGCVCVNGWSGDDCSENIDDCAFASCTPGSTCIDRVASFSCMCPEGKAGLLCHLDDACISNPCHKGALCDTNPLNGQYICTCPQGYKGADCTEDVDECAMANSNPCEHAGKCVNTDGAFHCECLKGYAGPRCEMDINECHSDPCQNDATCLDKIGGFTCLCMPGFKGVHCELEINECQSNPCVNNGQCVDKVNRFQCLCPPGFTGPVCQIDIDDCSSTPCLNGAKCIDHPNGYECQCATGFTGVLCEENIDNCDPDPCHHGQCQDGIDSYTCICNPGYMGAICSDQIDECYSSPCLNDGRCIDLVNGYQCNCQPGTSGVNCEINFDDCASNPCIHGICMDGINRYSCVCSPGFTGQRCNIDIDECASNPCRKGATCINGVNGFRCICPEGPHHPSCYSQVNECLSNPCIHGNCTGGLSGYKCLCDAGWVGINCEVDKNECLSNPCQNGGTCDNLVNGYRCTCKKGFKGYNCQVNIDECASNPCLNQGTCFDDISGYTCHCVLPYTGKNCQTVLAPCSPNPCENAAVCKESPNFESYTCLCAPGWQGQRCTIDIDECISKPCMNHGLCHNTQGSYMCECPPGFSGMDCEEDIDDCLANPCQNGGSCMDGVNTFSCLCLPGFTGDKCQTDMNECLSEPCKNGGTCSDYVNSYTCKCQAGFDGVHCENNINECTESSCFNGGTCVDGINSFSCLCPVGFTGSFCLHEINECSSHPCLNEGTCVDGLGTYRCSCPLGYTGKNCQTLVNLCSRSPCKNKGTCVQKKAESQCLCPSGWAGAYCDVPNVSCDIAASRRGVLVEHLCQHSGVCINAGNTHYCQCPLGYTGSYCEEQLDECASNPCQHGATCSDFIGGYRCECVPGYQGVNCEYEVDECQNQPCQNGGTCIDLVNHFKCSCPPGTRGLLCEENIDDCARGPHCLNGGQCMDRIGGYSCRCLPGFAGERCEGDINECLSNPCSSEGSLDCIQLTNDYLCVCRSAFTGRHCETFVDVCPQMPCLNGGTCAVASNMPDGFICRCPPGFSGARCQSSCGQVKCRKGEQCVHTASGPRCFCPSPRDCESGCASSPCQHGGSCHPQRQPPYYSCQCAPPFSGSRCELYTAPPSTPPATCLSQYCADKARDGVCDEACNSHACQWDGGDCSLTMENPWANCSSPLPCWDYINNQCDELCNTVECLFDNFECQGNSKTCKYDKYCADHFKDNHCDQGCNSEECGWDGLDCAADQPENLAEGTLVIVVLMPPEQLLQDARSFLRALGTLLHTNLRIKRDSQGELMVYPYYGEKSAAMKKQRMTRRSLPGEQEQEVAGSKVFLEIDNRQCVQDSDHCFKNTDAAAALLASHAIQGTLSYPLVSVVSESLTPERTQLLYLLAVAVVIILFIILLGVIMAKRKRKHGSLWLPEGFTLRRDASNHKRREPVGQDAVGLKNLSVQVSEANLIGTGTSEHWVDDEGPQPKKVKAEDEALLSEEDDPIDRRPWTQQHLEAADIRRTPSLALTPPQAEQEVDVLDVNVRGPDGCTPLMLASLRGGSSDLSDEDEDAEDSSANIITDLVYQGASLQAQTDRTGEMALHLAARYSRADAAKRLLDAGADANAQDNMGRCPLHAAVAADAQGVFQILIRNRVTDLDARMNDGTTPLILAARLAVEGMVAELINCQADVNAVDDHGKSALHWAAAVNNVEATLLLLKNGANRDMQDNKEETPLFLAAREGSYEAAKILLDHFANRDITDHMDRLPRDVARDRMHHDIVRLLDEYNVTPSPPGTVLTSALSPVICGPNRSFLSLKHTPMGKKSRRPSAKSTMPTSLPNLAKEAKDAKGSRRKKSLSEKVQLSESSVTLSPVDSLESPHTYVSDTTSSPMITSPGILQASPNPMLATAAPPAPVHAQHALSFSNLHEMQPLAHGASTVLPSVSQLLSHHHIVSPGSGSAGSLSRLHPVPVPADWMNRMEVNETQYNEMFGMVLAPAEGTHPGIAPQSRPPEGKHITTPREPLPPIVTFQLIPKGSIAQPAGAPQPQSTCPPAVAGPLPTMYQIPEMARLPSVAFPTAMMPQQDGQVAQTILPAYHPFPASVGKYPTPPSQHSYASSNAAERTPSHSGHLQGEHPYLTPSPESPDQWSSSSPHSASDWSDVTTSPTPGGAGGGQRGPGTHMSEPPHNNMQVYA

[6] = biological target: Pro-neuregulin-1, membrane-bound isoform (Homo sapiens) (UniProt Q02297); assay: small molecules binding neuregulin-1 protein – biochemical, small-molecule microarray, fluorescence 635/667, psychiatric disease protein project, primary screen (AID 1075); conditions: NRG1 binding, 635 nm fluorescence, higher = more signal;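 also: score combines 667 nm spot fluorescence with signal to noise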
Sequence of Pro-neuregulin-1, membrane-bound isoform (Homo sapiens) (Q02297 whole entry, looked up, the tested form may be a part, canonical isoform): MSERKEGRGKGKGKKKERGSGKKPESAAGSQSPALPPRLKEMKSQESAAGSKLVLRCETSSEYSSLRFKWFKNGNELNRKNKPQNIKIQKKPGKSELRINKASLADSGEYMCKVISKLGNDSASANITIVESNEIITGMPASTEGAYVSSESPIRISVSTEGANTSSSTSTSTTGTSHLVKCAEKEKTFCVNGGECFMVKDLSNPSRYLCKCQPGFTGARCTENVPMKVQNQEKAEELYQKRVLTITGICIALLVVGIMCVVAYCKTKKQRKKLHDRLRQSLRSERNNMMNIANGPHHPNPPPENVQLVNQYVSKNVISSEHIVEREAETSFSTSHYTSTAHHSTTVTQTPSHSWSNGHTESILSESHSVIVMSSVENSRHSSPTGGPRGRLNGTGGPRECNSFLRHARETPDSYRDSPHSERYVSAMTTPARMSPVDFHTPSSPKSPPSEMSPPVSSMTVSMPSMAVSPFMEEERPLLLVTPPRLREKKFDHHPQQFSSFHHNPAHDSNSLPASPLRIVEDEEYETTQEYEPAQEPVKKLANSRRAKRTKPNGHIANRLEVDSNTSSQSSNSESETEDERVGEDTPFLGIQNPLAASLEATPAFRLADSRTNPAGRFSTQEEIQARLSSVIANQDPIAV

[7] = test system: Neuregulin-1 EGF-like domain; assay: small molecules binding NRG1 EGF domain – biochemical, small-molecule microarray, 635 nm fluorescence, primary screen (AID 1081); conditions: higher = more signal;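 also: binding of the protein to compounds printed on small-molecule microarray slides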
[8] = FRG1 expression reporter modulators in myotubes – cell-based, C2C12 myotubes, firefly/Renilla luciferase, luminescence, FRG1 inhibition for FSHD, primary screen (AID 1084); conditions: FRG1 promoter luciferase, higher = more signal, called active from +8 up or from −8 down
[9] = small molecules captured by biotinylated probe aFST – biochemical, small-molecule microarray, fluorescence 635/667, stem cell growth factor project, primary screen (AID 1086); conditions: higher = more signal;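 also: score merges 667 nm fluorescence with signal-to-noise of each printed compound spot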
[10] = binders of probe aHhip on microarray, primary screen, stem cell growth factor project, biochemical, small-molecule microarray, fluorescence 635/667 (AID 1087); conditions: higher = more signal;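 also: score merges spot fluorescence at 667nm with spot signal to noise ratio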
[11] = test system: PRMT1 (protein arginine N-methyltransferase 1); assay: small molecules binding arginine methyltransferase PRMT1 – biochemical, small-molecule microarray, 635 nm fluorescence, primary screen (AID 1088); conditions: higher = more signal;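 also: binding of Prmt1 protein to compounds spotted on small-molecule microarray slides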
[12] = growth effects on S. cerevisiae YJM789 – YJM789 clinical isolate, OD600, 24 h, basal, primary screen (AID 1089); conditions: higher = more signal, called active from +8 up or from −8 down;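 also: growth of clinical yeast isolate S. cerevisiae YJM 789 seeded 1000 cells per well; test concentration not given here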
[13] = S. pombe growth modifiers, basal conditions – strain 972, OD600, 24 h, no modulator, primary screen (AID 1090);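 also: basal condition with compound alone and no growth modifier present; test concentration not given here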; conditions: S. pombe 972 growth, higher = more signal, called active from +8 up or from −8 down
[14] = budding yeast growth modifiers under rapamycin – strain BY4716, OD600, 96 h, primary screen (AID 1091); also: test concentration not given here; conditions: S. cerevisiae BY4716 + rapamycin, higher = more signal, called active from +8 up or from −8 down
[15] = biological target: Torsin-1A-interacting protein 2 (Homo sapiens) (UniProt Q8NFQ8); assay: small molecules binding lysate-expressed LULL1 – cell lysate, human LULL1 lysate, 635/667 nm fluorescence, primary screen (AID 1092); conditions: small-molecule microarray, hLULL1 lysate binding, 635 nm fluorescence; higher = more signal;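 also: probe is lysate of COS7 cells overexpressing human LULL1; score merges per-feature 667 nm fluorescence with signal-to-noise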
Sequence of Torsin-1A-interacting protein 2 (Homo sapiens) (Q8NFQ8 whole entry, looked up): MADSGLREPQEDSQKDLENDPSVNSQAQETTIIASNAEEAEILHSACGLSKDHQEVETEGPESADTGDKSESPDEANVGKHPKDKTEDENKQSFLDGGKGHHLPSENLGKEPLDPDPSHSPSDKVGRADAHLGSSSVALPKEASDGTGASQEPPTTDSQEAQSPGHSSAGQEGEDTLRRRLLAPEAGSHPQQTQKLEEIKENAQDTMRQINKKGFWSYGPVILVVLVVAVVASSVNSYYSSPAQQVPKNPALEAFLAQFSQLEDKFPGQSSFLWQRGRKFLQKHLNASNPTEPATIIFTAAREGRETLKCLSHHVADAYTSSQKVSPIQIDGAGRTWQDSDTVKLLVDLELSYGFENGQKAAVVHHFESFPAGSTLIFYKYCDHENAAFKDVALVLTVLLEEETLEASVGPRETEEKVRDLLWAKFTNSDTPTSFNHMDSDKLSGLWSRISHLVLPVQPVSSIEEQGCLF

[16] = optical density change of DRC41 E. coli – strain DRC41, OD650, 24 h, E. coli filamentation project, primary screen (AID 1093);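 also: MC1000 strain lacking acrAB efflux and sulA so SOS filamentation is blocked; test concentration not given here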; conditions: E. coli DRC41 growth, higher = more signal, called active from +8 up or from −8 down
[17] = probe aLefty2 binding to arrayed compounds – biochemical, biotinylated probe, 635/667 nm fluorescence, primary screen (AID 1094); conditions: small-molecule microarray, higher = more signal;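 also: score merges spot fluorescence near 667 nm with spot signal-to-noise ratio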
[18] = test system: Noggin (protein binding on small-molecule microarray); assay: small molecules binding Noggin protein – biochemical, 635/667 nm fluorescence, primary screen (AID 1095); conditions: 635 nm fluorescence, higher = more signal;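 also: score merges 667 nm feature fluorescence with signal to noise over triplicate slides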
[19] = biological target: Neurogenic locus notch homolog protein 3 (Homo sapiens) (UniProt Q9UM47); assay: small molecules binding NOTCH3 protein – biochemical, 635/667 nm fluorescence, primary screen (AID 1096); conditions: small-molecule microarray, 635 nm fluorescence, higher = more signal
[20] = probe aEGFR binding to arrayed compounds – biochemical, biotinylated probe, 635/667 nm fluorescence, primary screen (AID 1097); conditions: small-molecule microarray, higher = more signal;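 also: probe is a biotinylated anti-EGFR antibody binding compounds printed on slides; score combines fluorescence near 667 nm and signal to noise of each spot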

Row | Structure (SMILES) | composite z-score [1] | composite z-score [2] | composite z-score [3] | composite z-score [4] | composite z-score [5] | composite z-score [6] | composite z-score [7] | z-score [8] | composite z-score [9] | composite z-score [10] | composite z-score [11] | z-score [12] | z-score [13] | z-score [14] | composite z-score [15] | z-score [16] | composite z-score [17] | composite z-score [18] | composite z-score [19] | composite z-score [20]
1 | COc1ccc(C(O)C2C=CC3C(=O)N(c4ccccc4)C(=O)C3N2Nc2ccccc2F)cc1OCc1ccccc1 (stereo not given) | 0.873 | -0.217 | 0.5 | 0.775 | 1.65 | 1.17 | 0.99 | 3.15 (inactive) | 1.1 | 0.0274 | 0.946 | -0.306 (inactive) | 0.754 (inactive) | 1 (inactive) | 2.94 | -0.994 (inactive) | 0.312 | -0.0436 | 0.386 | 0.308
2 | COC(=O)[C@@]1(Cc2ccc(OC)cc2)[C@H]2c3cc(C(=O)N(C)C)n(Cc4cccc5ccccc45)c3C[C@H]2CN1C(=O)c1ccccc1 | -0.193 | 1.16 | 0.118 | 1.15 | 1.27 | 1.79 | 1.36 | 0.189 (inactive) | 1.33 | 0.534 | 0.219 | -0.386 (inactive) | 0.514 (inactive) | 1.46 (inactive) | 2.78 | -0.223 (inactive) | 1.07 | 0.841 | 0.481 | 0.92
3 | CC(C)(C)OC(=O)CC[C@]12N=C(c3ccc(OCCCO)cc3)O[C@H]1c1ccccc1N(CCS(=O)(=O)c1ccccc1)C2=O | 0.144 | 0.433 | -0.0024 | 0.137 | 1.42 | 0.882 | 1.26 | 0.281 (inactive) | 0.682 | 0.0139 | 1.55 | 1.03 (inactive) | 1.65 (inactive) | 0.246 (inactive) | 3.17 | 0.522 (inactive) | 0.101 | 0.905 | 1.1 | 0.0288
4 | COCCOC(=O)N1C(=O)[C@@]2(c3cc(C#Cc4ccc(OC)cc4)ccc31)[C@H](C(N)=O)[C@H]1C(=O)O[C@H](c3ccccc3)[C@H](c3ccccc3)N1[C@@H]2c1ccccc1OCCO | 0.214 | 2.16 | 0.0918 | 1.11 | 1.53 | 1.64 | 1.27 | -1.26 (inactive) | 0.433 | 0.0431 | 1.54 | 1.05 (inactive) | 0.649 (inactive) | 3.72 (inactive) | 2.33 | 0.071 (inactive) | 0.306 | 1.55 | 1.08 | 0.245
5 | COCC(=C=CC[C@H](O)c1ccccc1OCCO)C[C@H](O)c1cc(Cl)cc(Cl)c1O | -0.417 | 0.555 | -0.129 | 0.999 | 0.421 | 1.43 | 1.14 | -3.97 (inactive) | 0.372 | -0.0994 | 1.45 | -24.4 (active) | -20.3 (active) | -4.61 (inactive) | 2.7 | -0.628 (inactive) | -0.0653 | 0.653 | 1.03 | -0.0703
6 | C=C(CCCC)/C(=C/C[C@@H](OC(C)=O)c1ccccc1OCCO)c1cnc2ccccc2c1 | 0.0298 | 1.08 | -0.0633 | -0.036 | 0.13 | 0.967 | 0.95 | -0.983 (inactive) | 0.0983 | 0.176 | 1.3 | 0.182 (inactive) | -0.727 (inactive) | 0.0058 (inactive) | 1.1 | 0.468 (inactive) | -0.0208 | 0.61 | 0.513 | -0.0675
7 | CCCCCCC#C[Si](O[C@H](c1ccccc1)c1cn([C@H](CO)Cc2ccccc2)nn1)(C(C)C)C(C)C | -0.206 | 0.0423 | -0.142 | 0.296 | -0.39 | -0.138 | 1 | -0.334 (inactive) | -0.682 | -0.0324 | 1.55 | -2.3 (inactive) | -16.2 (active) | -1.57 (inactive) | 1.7 | 1.16 (inactive) | -0.198 | 0.0817 | -0.0029 | -0.115
8 | COc1cc2c(cc1OC)CN(C(=O)[C@@H]1[C@H]3C(=O)O[C@H](c4ccccc4)[C@H](c4ccccc4)N3[C@H](c3ccc(O)cc3)[C@@]13C(=O)Nc1ccc(C#CC4(O)CCCCCC4)cc13)CC2 | -1.38 | 0.75 | -0.0197 | 0.763 | 1.18 | 1.73 | 1.35 | 0.651 (inactive) | 0.0629 | -0.274 | 1.55 | 0.739 (inactive) | -0.0727 (inactive) | 0.257 (inactive) | 3.46 | 0.395 (inactive) | -0.232 | 1.59 | 1.08 | 0.0685
9 | CN1C(=O)C2C=CC(C(O)c3cccs3)N(Nc3ccccc3)C2C1=O (stereo not given) | 0.0812 | 0.552 | -0.0628 | 0.415 | 0.94 | 1.22 | 1.4 | -0.263 (inactive) | 0.388 | 0.261 | 0.881 | 0.442 (inactive) | 0.917 (inactive) | 0.662 (inactive) | 3.24 | -1.32 (inactive) | 0.139 | 0.395 | 0.826 | -0.0111
10 | CC(C)C(=C=CC[C@@H](O)c1ccccc1OCCO)CCO | -0.386 | -0.193 | -0.115 | 0.269 | 0.0761 | 1.71 | 1.36 | -1.6 (inactive) | 0.285 | -0.214 | 0.895 | -2.18 (inactive) | -17.8 (active) | -2.09 (inactive) | -0.559 | 0.364 (inactive) | -0.0998 | 0.315 | 0.428 | -0.096
